In the library only some 19% were active in any assay of this set; here they are far more common.
IL-1B inflam inh: inhibitors of inflammasome signaling (IL-1 beta secretion); THP-1 LPS/ATP IL-1B secretion, AlphaLISA, 16 h; stronger effect = lower value; AID 743279; 360,000 compounds, 4.7% hits; activity change, % at 57.5 µM; in the data active means activity change below about -50%; inconclusive means mostly about -30% to -49%
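Secreted IL-1B measured by AlphaLISA bead assay after 16 h compound exposure of THP-1 cells; compounds (final up to 57.5 uM) added 1 h before LPS (250 ng/mL) and ATP (1.25 mM) stimulation; lower signal means less secretion.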
DT40 TDP1 CPT: growth inhibition of DT40 Tdp1-/-;hTDP1 cells with camptothecin (screen for TDP1 inhibitors). chicken DT40 Tdp1-/-;hTDP1 cells + 20 nM CPT, ATP luminescence, 48 h. Potency, µM (doses to about 46.2 µM), inactives show top-dose activity change, negative = growth inhibition, usual class: inhibitors. 420,000 compounds, 12% hits; further: potency means the concentration at half of the fitted maximal effect; nearly all actives have a fitted effect of over 55% in size
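Cell growth measured by CellTiter-Glo luminescence after a minimum 48 h, 37 C compound exposure with 20 nM CPT in Tdp1-knockout DT40 cells stably expressing hTDP1, seeded 400/well; qHTS titration format.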
TDP1 cell noCPT: qHTS for Inhibitors of human tyrosyl-DNA phosphodiesterase 1 (TDP1): qHTS in cells in absence of CPT; DT40 Tdp1-/- hTDP1 cells, no CPT, ATP luminescence, 48 h; Potency, µM (titrated, usually from 46.2 µM), for the others: at the top dose activity change, negative = growth inhibition, most hits filed as inhibitors; 420,000 compounds, 15% hits; further: potency means the concentration at half of the fitted maximal effect; nearly all actives have a fitted effect of over 55% in size
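A cellular qHTS used chicken DT40 cells lacking endogenous Tdp1 but carrying stably transfected human TDP1. Compounds were applied without camptothecin, and cell growth kinetics were judged by ATP-dependent luminescence after ≥48 hr.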
HT1080 IDH1KD tx: toxicity to HT-1080 IDH1 knockdown cells (counter line); HT-1080 IDH1 knockdown viability, ATP luminescence, 48 h; Potency, µM (titrated, usually from 46.1 µM), for the others: top-dose activity, negative = toxicity, most hits filed as cytotoxic; 360,000 compounds, 2% hits; AID 686971;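 further: potency means the concentration at half of the fitted maximal effect; 0% = DMSO wells and -100% = cell-free medium wells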
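Viability of IDH1-knockdown HT-1080 fibrosarcoma cells was assessed by CellTiter-Glo after 48 h at 37 °C with titrated compound; concentration-effect curves were classified by fit quality and response size.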
ELG1 DNA repair: ELG1-dependent DNA repair inhibition. AID 504467. 330,000 compounds, 2.3% hits. Potency, µM (highest dose often 46.1 µM), inactives show at the highest dose activity change, negative = inhibition, hits mostly inhibitors. HEK293T ELG1-luciferase reporter, luminescence, 16 h; DNA damage induced by 5-fluorouridine; further: potency means the concentration at half of the fitted maximal effect; nearly all actives have a fitted effect of over 55% in size
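HEK293T cells expressing luciferase-tagged ELG1 (2,000/well) received 5-Fluorouridine plus compound or DMSO for 16 hr at 37 °C. Luciferase was read by ONE-Glo luminescence after 30 min at room temperature.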
HT1080NT lethal: kills 2HG-producing HT-1080-NT fibrosarcoma cells; HT-1080-NT fibrosarcoma viability, CellTiter-Glo ATP luminescence, 48 h; Potency, µM (doses to about 46.1 µM), without a hit: top-dose activity, negative = less viability, usual class: cytotoxic; 360,000 compounds, 1.6% hits; AID 686970;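 further: NT is the 2HG producing partner of a matched IDH1 knockdown line; potency means the concentration at half of the fitted maximal effect; 0% = DMSO-treated cells and -100% = media-only wells without cells; nearly all actives have a fitted effect of over 55% in size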
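HT-1080-NT fibrosarcoma cells (2HG-overproducing), 750 cells/well in RPMI with 5% FBS, dosed after 2 h and incubated 48 h at 37C. CellTiter-Glo luminescence normalized to DMSO and no-cell wells; concentration-response curves fitted and classed.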
An asterisk follows results filed as active; ? = inconclusive; nt = no result given. Unless noted, the call rests on the fitted dose curve; in most records, active means well fitted curve in the direction sought with a large enough effect; inconclusive means small, poorly fitted or top-dose-only effect, or another doubt; inactive means no such curve, though single readings can be large; an effect the other way counts as inactive or inconclusive. Unless noted, on the % scale 0 is the no-effect control and ±100 the full control effect.

SMILES	IL-1B inflam inh	DT40 TDP1 CPT	TDP1 cell noCPT	HT1080 IDH1KD tx	ELG1 DNA repair	HT1080NT lethal
O=C(Nc1ccc(O)cc1)c1cccc(Oc2ccc([N+](=O)[O-])cc2)c1	-67.6*	?	18.4µM*	?	-4.0%	?
CCOc1cc(S(=O)(=O)NCc2ccc(OC)cc2)c(OCC)cc1-n1cnnn1	27.7	4.11µM*	2.06µM*	8.91µM*	-16.1%	12.6µM*
O=C(Nc1ccc2c(c1)C(=O)NC2=O)c1ccc(S(=O)(=O)N2CCCC2)cc1	8.6	-14.0%	-6.8%	-1.6%	23.6%	0.0%
CC(=O)c1ccc(-c2cnc3c(NC=O)cc(-c4ccc(C(=O)N5CCOCC5)cc4)cn23)cc1	0.0	16.4µM*	20.6µM*	?	nt	?
COc1ccc(CNC(=O)Nc2nc(C(N)Cc3ccc(F)cc3)cs2)cc1 (stereo unspecified)	?	?	16.4µM*	13µM*	nt	?
O=C(NCc1cc(C(F)(F)F)cc(C(F)(F)F)c1)C1CC(c2c(Cl)cccc2Cl)=NO1 (stereo unspecified)	-50.5*	?	?	-13.2%	-13.9%	-2.6%
Cc1ccc(N2C(=O)CN(Cc3ccccc3)C2=S)cc1C	25.9	14.1%	1.2%	4.9%	-1.6%	10.1%
CCOC(=O)COc1ccc(S(=O)(=O)Nc2cccc(SC)c2)cc1	-9.3	?	-18.2%	?	0.5%	10µM*
COc1cccc(-c2nnc(-c3ccc(C)o3)o2)c1	-2.4	7.2%	-10.6%	8.8%	?	14.9%
Cc1ccc(Nc2nc(CSc3nnc(-c4ccccc4C)n3C)cs2)cc1	?	?	?	-12.7%	?	-5.9%
COc1ccc(CNS(=O)(=O)NCc2ccc(C)cc2)cc1OC	21.7	?	16.4µM*	-13.9%	20.6µM*	1.1%
CCOc1ccc(C(=O)Nc2nc(C)c(C(=O)OC)s2)cc1	20.7	-34.5%	-21.7%	7.6%	?	4.0%
Cc1ccccc1C(=O)NNC(=O)CSc1nnc(C)n1-c1ccccc1	-4.7	-11.7%	-0.3%	28.0%	-2.7%	?
Cc1ccc(C)n1-c1nnc(N2CCCC(C(=O)NCc3cccc(Cl)c3)C2)s1 (stereo unspecified)	nt	20.6µM*	11.6µM*	nt	nt	nt
COc1ccc(F)cc1-c1cc(NC(C)=O)c2ncc(-c3cccc(C(F)(F)F)c3)n2c1	?	29.1µM*	?	?	nt	?
CC(C)n1cc2c(N)ncnc2n1	-1.7	6.3%	6.4%	0.5%	nt	-0.1%
CC1(C)Oc2ccc3ccc(=O)oc3c2/C(=C/NNC(N)=S)C1=O	9.6	6.2%	?	-10.4%	12.0%	5.1%
COC(=O)Cc1csc(Nc2ccccc2)n1	12.6	0.2%	2.4%	0.8%	?	9.7%
COc1ccc(-c2cc(C#N)nc(N3CCN(C)CC3)n2)cc1	nt	-3.6%	?	-16.7%	?	-7.7%
CN1C(=O)C(N=Nc2ccccc2C(=O)O)N(C)C1=S (stereo unspecified)	2.7	-13.0%	?	-8.8%	?	11.6%
COc1ccc(CCNC(=O)c2nnn(CC(=O)Nc3cccc(F)c3)c2N)cc1OC	-98.2*	4.4%	-0.6%	-11.8%	-7.4%	-17.3%
COc1ccc(CCNC(=O)c2ccc(CNS(=O)(=O)c3cccc(Cl)c3)cc2)cc1OC	-12.2	?	23.1µM*	-17.3%	23.1µM*	-19.9%
C[C@H]1Cn2cnc(C(=O)NCc3ccc(CNC(=O)OC(C)(C)C)cc3)c2C(=O)N1	-8.3	-29.8%	?	2.7%	nt	8.3%
O=C(OCC(=O)N1CCN(c2ccccc2)CC1)c1ccccc1NCCO	-15.3	-21.1%	-11.7%	7.6%	8.1%	-3.1%
CCOc1cccc(C(=O)Nc2ccc3oc(-c4ccc(C(C)(C)C)cc4)nc3c2)c1	nt	?	2.91µM*	nt	nt	nt
SMILES	IL-1B inflam inh	DT40 TDP1 CPT	TDP1 cell noCPT	HT1080 IDH1KD tx	ELG1 DNA repair	HT1080NT lethal
COc1ccccc1NC(=O)Nc1nc(C(N)Cc2ccc(C(F)(F)F)cc2)cs1 (stereo unspecified)	0.0	13µM*	14.6µM*	nt	nt	nt
COc1cc[n+]([O-])cc1[N+](=O)[O-]	-19.3	?	2.31µM*	20.4%	nt	17.8%
C=CCN(CC=C)C(=S)NC(=O)c1ccc(OC)cc1	-7.9	14.6µM*	5.17µM*	6.2%	-4.3%	-1.8%
CCC(CC)N=C1NS(=O)(=O)c2cc([N+](=O)[O-])ccc21	23.6	?	20.6µM*	-15.0%	-19.3%	-26.8%
CCOC(=O)N1CCN(C(=O)CSCc2ccc(Br)cc2)CC1	-60.3*	-23.1%	?	-4.4%	-6.3%	-0.4%
CCCOc1ccc(C(=O)Nc2ccc(NC(=O)c3cccc(Cl)c3)cc2)cc1	nt	-10.1%	-22.2%	nt	nt	nt
Cc1nn2c(nc(N3CCCCC3)c3ccccc32)c1C=O	-74.4*	-5.9%	?	-24.7%	?	?
COc1cccc(C(O)c2nc(-c3ccc(N(C)C)cc3)cs2)c1 (stereo unspecified)	28.1	23.1µM*	16.4µM*	?	nt	-17.9%
CN(C)S(=O)(=O)c1cccc(NC(=S)Nc2ccc(Cl)cc2Cl)c1	-4.9	?	16.4µM*	-0.6%	?	13.2%
CCOc1ccc2c(c1)OC1(CCC(C)C1)CC2=O (stereo unspecified)	6.3	-25.2%	-17.7%	-6.3%	nt	-13.9%
Cc1ccc2nc(NC(=O)C(NS(=O)(=O)c3cccc4nsnc34)C(C)C)sc2c1 (stereo unspecified)	50.8	29.1µM*	?	-5.3%	-10.8%	6.7%
C=C1CCN([C@@H](CC(C)C)C(=O)NCCC(C)C)S(=O)(=O)c2ccccc21	20.9	?	23.1µM*	-6.3%	nt	-1.8%
